From PubChem
Compounds with a hit are over-represented: about 4.7% of the library has one in this group of screens.
D1 PAM = enhances dopamine response at the human D1 receptor; HEK293 TREx D1 cells, calcium flux, dopamine EC20 potentiation; potentiation, % at 10 µM; hit rate 0.036% among 360,000; AID 504651; in the data active means potentiation above about 30%; further: 0% is about no effect
TRHR enhancer = TRH receptor (human) allosteric enhancement; P34981; TRHR cells, fluo-8 calcium fluorescence, EC20 TRH enhancement; enhancement, % at 2 µM; hit rate 0.66% among 360,000; AID 493056; in the data active means enhancement above about 30%; further: 0% is about no effect
Target sequence (P34981 whole entry, looked up): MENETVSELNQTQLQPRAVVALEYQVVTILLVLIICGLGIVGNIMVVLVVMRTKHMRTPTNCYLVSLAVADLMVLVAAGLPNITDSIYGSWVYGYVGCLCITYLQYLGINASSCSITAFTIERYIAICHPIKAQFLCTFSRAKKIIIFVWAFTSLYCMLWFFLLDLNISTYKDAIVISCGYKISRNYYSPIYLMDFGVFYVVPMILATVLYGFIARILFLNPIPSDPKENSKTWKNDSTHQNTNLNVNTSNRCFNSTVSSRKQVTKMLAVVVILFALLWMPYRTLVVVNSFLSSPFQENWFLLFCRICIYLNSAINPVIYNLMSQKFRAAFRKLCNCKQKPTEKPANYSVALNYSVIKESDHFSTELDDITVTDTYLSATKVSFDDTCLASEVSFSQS
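Enhancer read-out: after compound pinning and an initial kinetic agonist-mode read, an EC20 of TRH (10 nM final) was injected and fluo-8 calcium signal (Ex 480/Em 530) followed at 1 s/cycle for 100 cycles in TRHR-expressing cells.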
TRHR agonist = TRH receptor (human) agonism; P34981; TRHR cells, calcium flux fluo-8, FDSS agonist mode; activation, % at 2 µM; hit rate 0.18% among 360,000; AID 493084; further: 0% is about no effect
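TRHR-expressing cells, plated overnight in medium with 10% serum, were loaded with fluo-8 calcium dye at room temperature. After a 10 s baseline, library compound was pin-added and calcium release was recorded kinetically (ex 480/em 530) as agonist response.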
D1 antagonist = antagonists of human D1 dopamine receptor; activity change, negative = inhibition, % at 10 µM; P21728; hit rate 3.2% among 360,000; HEK293 TREx D1 cells, calcium flux, dopamine EC80; active compounds read low; AID 504652; in the data active means activity change below about -30%; further: on the % scale 0 is the no-effect control and ±100 the full control effect
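Compound effects on dopamine-evoked calcium signalling were measured in tetracycline-induced HEK293 Trex D1 cells. Dopamine at EC80 followed a 180 s compound pre-read, and fluorescence was tracked kinetically for 180 s more.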
D1 ag = agonists of human D1 dopamine receptor; hit rate 1% among 360,000; HEK293 T-REx D1 cells, calcium flux, agonist mode; P21728; activation, % at 2 µM; further: 0% is about no effect
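Tetracycline-induced HEK293 TREx D1 cells, force-coupled to calcium signalling, were dye-loaded with a no-wash calcium kit. Compound was pin-added after a 10 s baseline. Fluorescence was read kinetically at 1 cycle/s for 180 s, with calcium rises flagged as agonism.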
Active calls of the source: *; nt = no result shown; ! = a repeat was not active. Unless noted, no stated cut-off is given here; in the data, active means activation above about 30%; inactive means the rest.

SMILES	D1 PAM	TRHR enhancer	TRHR agonist	D1 antagonist	D1 ag
CCC(=O)c1ccc(OCc2ccc(C(=O)OC)cc2)cc1	-4.0	-3.8	-0.5	-22.5	15.8
CC1CCCN(C(=O)COC(=O)C2CCN(S(=O)(=O)c3ccc4c(c3)OCCO4)CC2)C1 (configuration not stated)	-0.8	-2.0	-0.4	0.8	6.1
CC(C)(Oc1ccc(-c2ccco2)cc1)C(=O)O	5.3	-3.5	0.1	-45.7*	4.1
CCn1ccc2cc(S(=O)(=O)N3CCC(C(=O)NCCOC)CC3)ccc21	4.2	4.6	0.6	8.3	2.5
COc1ccc(CN2CCc3ccc(NC(=O)CCc4ccccc4OC)cc3C2)c(O)c1	-19.6	-2.1	0.7	-82.6*	2.3
CCN1CCN(c2cc(C)c3cc(NC(=O)/C=C/c4cccc(Cl)c4)ccc3n2)CC1	-1.2	3.8	-0.1	-35.7*	10.1
COC(=O)c1c(N(S(C)(=O)=O)S(C)(=O)=O)sc2c1CCN(c1ncc(C(F)(F)F)cc1Cl)C2	-2.6	1.3	-0.5	-2.0	5.7
COc1ccc(S(=O)(=O)c2c(O)c3ccc(C(=O)Nc4ccccc4Cl)cc3[nH]c2=O)cc1	-1.2	31.8*	0.7	-2.5	3.8
S=C(NCc1ccccc1)NCc1ccc(Cl)cc1	0.4	-1.5	0.1	-15.0	6.4
Cc1ccc(C(=O)c2oc3ccccc3c2NC(=O)COc2ccc(C(C)(C)C)cc2)cc1	-2.0	2.8	-0.5	1.1	1.6
NS(=O)(=O)c1ccc(-n2nncc2C23CC4CC(CC(C4)C2)C3)cc1	-2.2	4.2	0.1	-90.8*	0.9
N/C(=N\N=C/c1ccc(F)cc1)N/N=C\c1ccc(F)cc1	-10.5	5.0	-0.6	-59.5*	10.6
CN1CCN(C2(CNC(=O)c3ccc(C(C)(C)C)cc3)CCCCC2)CC1	-1.8	-0.7	2.8	5.0	30.0
CCOc1ccc(CCNC(=O)c2ccc(C)c(-n3cnc4cccnc43)c2)cc1	-1.1	8.2	-0.4	-30.9*	-0.5
CCN(CC)c1ccc(NC2=C(Cl)C(=O)c3ccccc3C2=O)cc1	-7.3	-17.9	-0.1	-38.7*	1.3
O=C(CCCc1nc(-c2ccccc2)no1)Nc1cccnc1	-9.7	8.9	0.1	-17.3	6.2
COc1cc(C)ccc1OCC(=O)NC1CCCCCC1	-1.9	-0.5	-0.4	-30.4*	2.3
Cc1ccc(-c2c(C#N)c(N)n3c(nc4ccccc43)c2C#N)cc1	-15.1	-6.2	4.0	-39.4*	23.1
O=C(Cn1cc(SCc2ccc(F)cc2)c2ccccc21)N1CCCCC1	-0.7	1.9	-0.1	-8.5	2.6
CC1Cc2cc(S(=O)(=O)N(C)c3ccc(Br)cc3)ccc2N1C(=O)C1CC1 (configuration not stated)	-3.5	6.7	-0.5	-25.8	12.1
COc1ccccc1CCC(=O)Nc1ccc2c(c1)CN(CCCn1cccn1)CC2	-5.7	1.5	0.0	2.5	0.2
N=c1c2c(-c3ccccc3)c(-c3ccccc3)n(Cc3ccco3)c2ncn1CCCO	1.5	5.4	-0.6	0.0	45.3*
CSc1ccc(S(=O)(=O)NC(C)c2ccccc2)cc1 (configuration not stated)	4.2	-3.2	0.0	-14.0	-0.9
COc1cccc(CN(C(=O)c2ccccc2)C2CCS(=O)(=O)C2)c1 (configuration not stated)	-11.1	-6.7	-0.2	-34.9*	1.5
O=C1CC(c2ccc(F)cc2)Sc2nc(C34CC5CC(CC(C5)C3)C4)nn21 (configuration not stated)	-8.2	29.6	0.1	-52.2*	2.1
SMILES	D1 PAM	TRHR enhancer	TRHR agonist	D1 antagonist	D1 ag
O=C(N/N=C/c1c(O)n(-c2ccc(Cl)cn2)c(=O)c2ccccc12)C1CC1	1.6	4.6	1.7	4.4	1.3
CCOC(=O)c1cccc(Nc2ccc3cc(S(=O)(=O)N4CCCCC4)ccc3n2)c1	-2.4	0.4	0.4	-14.0	2.6
CCC(C)NS(=O)(=O)c1ccc(NC(=O)C(Sc2ccccc2)c2ccccc2)cc1 (configuration not stated)	3.8	-1.2	1.2	9.4	6.6
Cc1cccc(OCC(=O)N(Cc2ccc(C)o2)C2CCS(=O)(=O)C2)c1 (configuration not stated)	-2.1	-0.4	-1.0	-19.6	2.9
CCCCOc1ccc(CNC(=O)CCCN2C(=O)CSc3c2c(C)nn3-c2ccccc2)cc1	-6.2	-7.0	0.9	-5.5	9.9
O=C(Nc1cccc(S(=O)(=O)N2CCCCC2)c1)c1ccccc1NS(=O)(=O)c1ccc(F)cc1	-8.4	-7.7	-0.2	-52.5*	41.5*
CCN(CC)CCNCc1cc(Cl)c(OCC(=O)Nc2ccccc2)c(OC)c1	-3.4	1.4	0.4	-1.7	7.1
CN(C)c1ccc(/C=C(\C#N)C(=O)Nc2nc3c(s2)CCN(Cc2ccccc2)C3)cc1	-0.6	-5.8	22.6	-18.6	68.2*
NS(=O)(=O)c1ccc(NC(=O)CSc2nc3ccccc3[nH]2)cc1	-15.2	4.1	-0.1	-84.4*	3.3
CC(=O)c1cccc(NC(=O)CSc2ccc(-c3ccco3)nn2)c1	-9.0	-1.4	-0.5	-56.5*	0.7
CSC(=Nc1cccc(C)c1)NC#N	-2.0	6.9	0.1	-14.8	5.9
COc1cccc(CNC(=O)c2ccc(CSc3nc4ccncc4n3Cc3cccc(C)c3)cc2)c1	-3.9	3.3	1.1	-1.1	9.4
N#CC1=C(N)SC(N)=C(C#N)C1Cc1ccccc1	-5.0	22.2	3.8	10.8	9.8
CCN(CC)S(=O)(=O)c1cccc(-c2nnc(SCCCC(=O)c3ccc(F)cc3)o2)c1	-3.0	-4.6	3.7	-0.2	34.1*
N#C/C(=C(/O)c1cccc(F)c1)c1nc2ccccc2s1	-5.5	11.2	3.4	-35.4*	23.4
COc1cc(NC(=O)C(OC(=O)CNC(=O)c2ccccc2)c2ccccc2)cc(OC)c1 (configuration not stated)	10.9	3.9	-1.0	21.5	2.0
O=C(O)c1ccc(CN2C(=O)c3cccc4c([N+](=O)[O-])ccc(c34)C2=O)cc1	-1.9	-11.9	11.6	1.5	34.1*
COC(=O)c1ccc(N2CCN(C(=O)c3ccccc3)CC2)c(NC(C)=O)c1	3.1	-3.3	-0.3	-30.6*	0.6
